Most compounds without a hit are left out; they make up all but 19% or so of the library.
Pf growth 48h – Primary qHTS for delayed death inhibitors of the malarial parasite plastid, 48 hour incubation | P. falciparum luciferase growth in erythrocytes, 48 h | Potency, µM (top dose mostly 28.7 µM), actives largely listed as inhibitors | 5.9% of 310,000 active | AID 504832, 2011
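Firefly luciferase activity from engineered P. falciparum reports growth; inhibitors lower the luminescent signal. Cultures contained 2% hematocrit erythrocytes at 0.1% final parasitemia.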
Pf growth 96h – Primary qHTS for delayed death inhibitors of the malarial parasite plastid, 96 hour incubation. P. falciparum luciferase reporter growth, 96 h. Potency, µM (doses to about 28.7 µM), actives largely listed as inhibitors. 6.9% of 320,000 active
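96 h incubation, 37 C, 5% CO2, of luciferase-reporter P. falciparum-infected RBCs (2% hematocrit, 0.05% parasitemia final) with test compounds; endpoint luminescence.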
Shiga inhibitor – A qHTS for Small Molecule Inhibitors of Shiga Toxin; Vero cells, Shiga toxin protein synthesis inhibition reporter; 9.2% of 290,000 active; AID 2315, 2010; inhibition, % at 38.7 µM; in the data active = inhibition mostly above about 28%, no sharp cut-off; inactive = mostly below about 43%
CHX counter – Cycloheximide Counterscreen for Small Molecule Inhibitors of Shiga Toxin; cell reporter, cycloheximide protein synthesis inhibition counterscreen; 12% of 300,000 active; max response, %; in the data active = max response mostly above about 13%, no sharp cut-off; inactive = mostly below about 14%; also: read at 38.3 µM for the half of the compounds with a filed dose
MARV entry inh – qHTS for inhibitors of binding or entry into cells for Marburg Virus; Marburg virus pseudotyped entry inhibition, cell reporter; Potency, µM (top dose mostly 37.8 µM), usual class: inhibitors; 1.8% of 300,000 active; AID 540276, 2011; calls by dose curve; tested in HEK293 cells
LASV entry inh – qHTS for Inhibitors of binding or entry into cells for Lassa Virus; Lassa virus pseudotype entry inhibition, cell reporter; Potency, µM (series often up to 37.9 µM), hits mostly inhibitors; 1.2% of 300,000 active; AID 540256, 2011; calls by dose curve; tested in HEK293 cells; also: nearly all actives have a fitted effect of over 50% in size
Numbers stand for hits; – = inactive; ? = inconclusive; · = no result given. Unless noted, calls follow the shape of the dose curve; as a rule, active = well fitted inhibition curve with a large enough effect; inconclusive = small, poorly fitted or top-dose-only effect, or another doubt; inactive = no such curve, though single readings can be large or run the other way.

SMILES	Pf growth 48h	Pf growth 96h	Shiga inhibitor	CHX counter	MARV entry inh	LASV entry inh
CCc1ccc(NC(=O)[C@H](Cc2c[nH]c3ccccc23)NC(=O)[C@@H]2Cc3ccccc3CN2)cc1	?	?	28	–	·	·
COc1ccc2ccccc2c1-c1sc(Nc2ccccc2)n[n+]1-c1ccc(F)cc1	?	?	–	–	·	·
CNC(=S)NNC(=O)c1ccc2c(c1)OCO2	–	–	52.4	–	·	·
O=[N+]([O-])c1cccc2[nH]ncc12	·	·	·	·	?	–
COc1cc(/C=N/NC(=O)C2COc3ccccc3O2)ccc1O (stereo not given)	–	–	–	–	?	?
CCOCCCn1c(SCC(=O)NCCCOC)nc2c(sc3ccccc32)c1=O	·	·	·	·	·	–
O=C(NCCN1CCCC1)C1COc2ccccc2O1 (stereo not given)	–	·	–	–	?	–
CC[N+](CC)(CC)C/C=C/CN1CCCCC1	–	?	–	–	–	–
Cc1ccc(C)c(NC(=O)CSc2nnc([C@@H](N)Cc3ccccc3)o2)c1	–	?	–	–	–	–
CC(=O)NC1Sc2ccccc2N=C1c1ccccc1 (stereo not given)	–	?	111	43	?	–
O=C(O/N=C1/CCSc2ccccc21)c1ccccc1	–	?	40	39	–	–
COC(=O)C(C)N(C(=O)c1cccc2ccccc12)c1c(C)cccc1C (stereo not given)	14.7µM	·	–	–	?	–
CC(C)(C)N(NC(=O)OCc1ccccc1)C(=O)c1ccccc1	–	–	–	–	?	?
COc1ccc(OC)c(/C=N/NC(=O)CC(=O)NC2CCCCC2)c1	–	–	–	–	?	?
COCCn1c(Sc2nc(C)cs2)nc2c1c(=O)[nH]c(=O)n2C	–	13µM	–	–	–	–
Cc1ccc(/C=C(\NC(=O)c2ccccc2)C(=O)NC(Cc2ccccc2)C(=O)O)cc1 (stereo not given)	–	0.52µM	–	–	?	–
CN(C)CCN(Cc1ccc(Cl)cc1)c1ccccn1	?	?	–	–	?	?
CC1=CC(C)(C)Nc2ccc(OC(=O)C(Cc3ccccc3)N3C(=O)c4ccccc4C3=O)cc21 (stereo not given)	?	–	–	–	–	5µM
CNC(=S)NNC(=O)c1ccc(C(C)(C)C)cc1	?	–	–	16.9	·	·
Nc1cc(=O)[nH]c(SCC(=O)N2N=C(c3ccc(Cl)cc3)CC2c2ccco2)n1 (stereo not given)	–	–	–	–	–	–
Oc1ccc(N=Nc2n[nH]c(-c3ccc(Cl)cc3)n2)cc1	–	?	82	23	–	·
C=CCN1C(=O)C2(NNc3ccccc3O2)c2ccccc21 (stereo not given)	·	11.7µM	–	–	–	?
O=C(NCc1ccco1)c1ccc(C(=O)NCc2ccco2)cc1	·	·	·	·	–	–
CCOC(=O)c1c(NC(=O)CSc2nc3ccccc3[nH]2)sc2c1CC(C)(C)NC2(C)C	10µM	7.4µM	·	·	?	?
Cc1nc([N+](=O)[O-])cn1CC(O)c1ccc(-c2ccccc2)cc1 (stereo not given)	?	–	–	–	·	·
SMILES	Pf growth 48h	Pf growth 96h	Shiga inhibitor	CHX counter	MARV entry inh	LASV entry inh
COc1cc(Nc2nccc(Nc3ccc4c(C)[nH]nc4c3)n2)cc(OC)c1OC	·	·	·	·	·	25µM
CCN1C(=O)c2cccc3c(NC(=O)c4cccc(N5C(=O)CCC5=O)c4)ccc1c23	–	–	–	–	?	–
O=C(CN1C(=O)NC2(CCc3ccccc32)C1=O)c1ccc2c(c1)OCCO2 (stereo not given)	–	·	69.9	–	–	–
Cc1cccc(OCC(=O)Nc2c(C(=O)N3CCN(c4ccccc4F)CC3)oc3ccccc23)c1	·	·	·	·	10µM	?
Cc1cc(C)c(Cn2c3ccccc3c3cnn(CC(=O)NCc4ccccn4)c(=O)c32)c(C)c1	?	–	–	–	?	?
CCOC(=O)C(=O)N=Nc1c(O)n(C)c2ccccc12	–	–	–	–	–	–
Fc1ccc(CNCCC(Cc2ccccc2)c2ccco2)cc1 (stereo not given)	?	–	–	–	?	–
CC1Cc2cc(S(=O)(=O)N3CCN(c4ccc(Cl)cc4)CC3)ccc2N1C(=O)C1CC1 (stereo not given)	?	15µM	–	–	?	?
Cc1nc(C(=O)NNC(=O)c2c(-c3c(Cl)cccc3Cl)noc2C)cs1	?	?	–	–	1.6µM	?
O=C(NC(=S)NCc1ccco1)c1ccccc1	–	–	–	–	–	–
Cc1ccc(S(=O)(=O)NC(CC(=O)O)c2ccco2)cc1 (stereo not given)	?	?	–	–	?	–
COc1ccc(CCN(C)C(=O)c2cc(=O)c3ccccc3o2)cc1OC	?	–	–	–	–	·
C=CCOc1ccc(Br)cc1CNC(C)(C)CO	–	–	–	–	·	·
COCCNCCOc1ccccc1-c1ccccc1	·	?	–	–	?	–
O=c1c(-c2ccc(F)cc2)coc2cc(O)ccc12	–	–	114	32	–	?
O=S(=O)(N/N=C\C=C\c1ccccc1)c1ccc(Br)cc1	?	–	–	–	?	–
COc1ccc2c(c1)CC1(CN2C)C(=O)NC(=O)N(c2ccc(F)cc2)C1=O (stereo not given)	–	·	–	–	?	–
COC(=O)C1=C(c2cccc(OCc3ccccc3)c2)C[C@@H]2CC[C@H]1N2C(=O)NCc1cccc(C(F)(F)F)c1	13.1µM	?	·	·	–	·
O=C(COc1ccc2c(c1)OCO2)Nc1ccccc1C(F)(F)F	–	?	87	31	–	–
Cc1cccc(Nc2nc(NCCCN3CCOCC3)nc(N)c2[N+](=O)[O-])c1	15µM	?	–	–	?	–
Cc1cc(Oc2nc3c(C)cccn3c(=O)c2/C=C(\C#N)S(=O)(=O)c2ccccc2)ccc1Cl	?	2.3µM	–	–	?	–
O=C(Nc1ccc(Br)cc1)N1CCCCC1	–	–	140	42	–	?
Cc1ccc(NC(=O)CCn2c(=O)[nH]c3ccsc3c2=O)cc1F	?	–	–	–	–	–
Cc1cc(C)c2sc(N(CCCN(C)C)C(=O)c3ccc(S(=O)(=O)N4CCCc5ccccc54)cc3)nc2c1	9.3µM	?	·	·	·	·
CC(C)CC1CC(=O)OC1(C)C(=O)CSc1nc2ccccc2s1 (stereo not given)	–	–	–	–	?	–
O=C(C(=O)N1CCCCC1)c1cn(CC(=O)N2CCCCCC2)c2ccccc12	?	11.7µM	–	–	?	–
O=C(O)CNC(=O)c1ccccc1	–	?	–	–	·	·
COC(=O)C1C(=O)C=C(Nc2ccc(F)cc2F)CC1c1ccccc1 (stereo not given)	–	–	–	20.9	–	–
CC1CCN(C(=O)c2ccc3c(c2)OCCO3)CC1	–	·	55	46	?	?
O=C(CN1C(=O)COc2ccccc21)Nc1ccc2c(c1)OCCO2	–	?	–	–	–	–
